Results: ChEMBL document CHEMBL4513146, “CO-ADD screening of Karazin Kharkiv National University (Ukraine) compounds”
Measured potencies and affinities stand elsewhere.

Experiments:
Staphylococcus aureus = details: Concentration 32 ug.mL-1;; ASSAY_TEST Inhibition of Bacterial Growth; detection method Absorption (OD600); MEDIA CAMHB; plate type 384well; NBS; CORNING #3640; time 18 hr
Escherichia coli = details: Concentration 32 ug.mL-1;; ASSAY_TEST Inhibition of Bacterial Growth; detection method Absorption (OD600); MEDIA CAMHB; plate type 384well; NBS; CORNING #3640; time 18 hr

SMILES	Inhibition (Staphylococcus aureus)	Inhibition (Escherichia coli)
O=C(Cn1nc2c(N3CCOCC3)nccn2c1=O)Nc1ccc(Br)cc1F	13.39%	2.9%
CCOC(=O)c1ccc(NC(=O)Cn2nc3ccc(-c4ccc(Cl)cc4)nn3c2=O)cc1	7.47%	-1.44%
CCCc1ccc(S(=O)(=O)Nc2ccc3nncn3n2)cc1	16.11%	2.74%
CCc1ccccc1Sc1nccn2c(=O)n(CC(=O)NCc3ccc(OC)cc3)nc12	-5.48%	-1.47%
Cc1cccc(C)c1NC(=O)Cn1nc2c3c4c(sc3ncn2c1=O)CCCC4	7.51%	-3.38%
Cc1cc(Br)ccc1NC(=O)Cn1nc2c(Sc3cccc(F)c3)nccn2c1=O	10.13%	-1.3%
COc1ccc(CNC(=O)Cn2nc3c4cc(-c5ccc(C)c(C)c5)nn4ccn3c2=O)cc1	6.21%	2.95%
O=C(Cn1nc2c(SCc3ccc(Cl)cc3)nccn2c1=O)Nc1ccccc1F	4.88%	-0.33%
Cc1cccc(NC(=O)Cn2nc3ccc(-c4ccccc4)nn3c2=O)c1	1.55%	-5.19%
O=C(CCc1nnc2c(N3CCCCC3)nc3ccccc3n12)NCCc1ccc(Cl)cc1	11.18%	0.17%
O=C(Cn1nc2c(SCc3ccccc3)nccn2c1=O)NCc1ccc(Cl)cc1	-0.34%	-19.62%
CC(C)Cc1ccc(S(=O)(=O)Nc2ccc3nncn3n2)cc1	13.61%	2.12%
CCOC(=O)c1ccccc1NC(=O)Cn1nc2c(Oc3cccc(OC)c3)nccn2c1=O	-10.31%	1.57%
CCOc1ccc(NC(=O)Cn2nc3c(Sc4ccccc4)nccn3c2=O)cc1	1.52%	-2.95%
CCc1ccccc1Sc1nccn2c(=O)n(CC(=O)Nc3cccc(Br)c3)nc12	8.83%	2.3%
O=C(CSc1nnc2c(=O)n(-c3ccccc3)ccn12)NCc1ccc(Cl)cc1	9.66%	-0.23%
CCc1nnc2c(=O)n(CC(=O)Nc3cc(Cl)ccc3Cl)c3ccccc3n12	1.29%	-5.86%

SMILES	Inhibition (Staphylococcus aureus)	Inhibition (Escherichia coli)
CCOc1ccc(-n2ccn3c(SCC(=O)c4cccc(Cl)c4)nnc3c2=O)cc1	18.89%	0.66%
CCc1nnc2ccc(S(=O)(=O)N(Cc3ccccc3F)c3ccc(OC)cc3)cn12	11.76%	-5.17%
CCOc1ccc(C(=O)CSc2nnc3c(=O)n(-c4ccc(Br)cc4)ccn23)cc1	15.75%	-1.32%
Cc1cc(C)c(NC(=O)Cn2nc3n(C)c(=O)c4c(c(-c5ccccc5)cn4C)n3c2=O)c(C)c1	6.14%	1.74%
COc1ccc(-c2cc3c4nn(CC(=O)Nc5ccc(C)c(F)c5)c(=O)n4ccn3n2)cc1	0.97%	2.58%
COc1ccc(C)cc1NC(=O)Cn1nc2ccc(SC(C)(C)C)nn2c1=O	2.65%	-6.39%
COc1ccc(NC(=O)CSc2nnc3c(=O)n(-c4cccc(OC)c4)ccn23)cc1	14.04%	-12.03%
CC(=O)c1cccc(NC(=O)CSc2nnc3ccc(C(=O)Nc4cccc(F)c4)cn23)c1	12.95%	-3.3%
COc1ccc(NC(=O)c2ccc3nn(CC(=O)Nc4cccc(OC)c4)c(=O)n3c2)cc1	15.63%	0.97%
COc1ccc(-c2cc3c4nnc(CCC(=O)NCc5ccc(OC)c(OC)c5)n4ccn3n2)cc1	6.96%	-5.17%
CCOC(=O)c1ccccc1NC(=O)CSc1nc2ccccc2n2c(C(C)C)nnc12	6%	-2.48%
O=S(=O)(c1ccc2nncn2c1)N(Cc1ccc(F)cc1)c1ccc(F)c(F)c1	-11.56%	-13.53%
COc1ccccc1CNC(=O)Cn1nc2c(N3CCCCCC3)nccn2c1=O	17.1%	-0.92%
O=C(CSc1nc2ccccc2n2c(-c3ccccc3)nnc12)Nc1ccc(Br)cc1	12.1%	-0.27%
O=C(CCc1nnc2c(N3CCCCC3)nc3ccccc3n12)NCc1ccc2c(c1)OCO2	17.67%	2.95%
Cc1ccc(-c2noc(Cn3nc4ccc(-c5ccccc5)nn4c3=O)n2)cc1	-9.52%	-11.36%
